The list is not random: actives were taken first. Their share in the collection is about 11%.
GoLoco inh red – inhibitors of human Gai1-RGS12 GoLoco interaction (red fluorophore); Gai1:RGS12 GoLoco peptide FP, rhodamine, 10 min; Potency, µM (doses to about 61.6 µM), usual class: inhibitors; actives 0.44% (n = 230,000); active = well fitted inhibition curve with a large enough effect, not every such curve was filed as active; inactive = no such curve, though single readings can be large or run the other way; note: nearly all actives have a fitted effect of over 30% in size
ALDH1A1 inh – blocks purified human ALDH1A1 activity. Purified ALDH1A1, NADH fluorescence, propionaldehyde substrate. Potency, µM (series often up to 75.3 µM), most hits filed as inhibitors. actives 7.3% (n = 220,000)
Target sequence (P00352 whole entry, looked up): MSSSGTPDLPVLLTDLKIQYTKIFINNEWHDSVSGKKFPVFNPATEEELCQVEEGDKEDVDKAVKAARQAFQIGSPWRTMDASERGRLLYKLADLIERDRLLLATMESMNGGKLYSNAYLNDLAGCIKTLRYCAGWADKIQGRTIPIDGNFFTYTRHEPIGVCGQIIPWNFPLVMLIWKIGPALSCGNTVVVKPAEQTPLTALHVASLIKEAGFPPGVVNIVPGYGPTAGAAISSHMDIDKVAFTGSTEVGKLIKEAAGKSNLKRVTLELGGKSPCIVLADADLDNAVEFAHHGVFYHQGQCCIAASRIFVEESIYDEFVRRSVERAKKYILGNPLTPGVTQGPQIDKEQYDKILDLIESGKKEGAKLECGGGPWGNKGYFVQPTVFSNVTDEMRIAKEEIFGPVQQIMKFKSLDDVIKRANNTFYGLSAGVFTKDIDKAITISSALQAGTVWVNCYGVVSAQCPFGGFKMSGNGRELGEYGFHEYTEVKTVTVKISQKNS
HTT aggregate – mutant huntingtin aggregation inhibition; Potency, µM (highest dose often 46.1 µM), actives largely listed as inhibitors; PC12 HttQ103-GFP aggregates, Acumen cytometry, 40 h; AID 1688; actives 1.1% (n = 220,000); active = well fitted curve in the direction sought with a large enough effect; inconclusive = small, poorly fitted or top-dose-only effect, or another doubt; inactive = no such curve, though single readings can be large; an effect the other way counts as inactive or inconclusive; note: nearly all actives have a fitted effect of over 60% in size
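Aggregate formation scored by laser-scanning cytometer (488 excitation, 500–530 emission) in lysed PC12 cells expressing Q103-GFP after 100 nM tebufenozide induction; library tested in dose series, with ATPLite reagent added in the multiplex.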
HTT cytoprotect – cytoprotection in Huntington HTT-Q103 PC12 cell model; PC12 HTT-Q103 induced, cytoprotection, ATP luminescence, 40 h; Potency, µM (doses to about 56.4 µM), most hits filed as activators; actives 0.14% (n = 230,000); active = well fitted curve in the direction sought with a large enough effect; inconclusive = small, poorly fitted or top-dose-only effect, or another doubt; inactive = no such curve, though single readings can be large; an effect the other way counts as inactive or inconclusive; note: nearly all actives have a fitted effect of over 45% in size
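Huntington model: PC12 line, ecdysone-inducible HTTQ103 exon1–GFP, tebufenozide 100 nM. Test articles in a dose series. Endpoint luminescence from cellular ATP.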
HPGD inh – HPGD (human) dehydrogenase inhibition; P15428; purified HPGD, NADH fluorescence kinetic, PGE2 substrate; Potency, µM, usual class: inhibitors; actives 4.3% (n = 150,000); AID 894
Target sequence (P15428 whole entry, looked up): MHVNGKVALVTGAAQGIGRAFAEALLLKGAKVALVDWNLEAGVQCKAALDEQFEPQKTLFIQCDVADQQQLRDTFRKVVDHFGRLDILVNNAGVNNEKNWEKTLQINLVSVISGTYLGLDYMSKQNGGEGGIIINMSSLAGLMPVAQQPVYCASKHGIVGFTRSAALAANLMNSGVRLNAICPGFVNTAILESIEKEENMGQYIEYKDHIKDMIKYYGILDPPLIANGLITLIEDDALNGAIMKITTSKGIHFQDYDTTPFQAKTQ
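NADH formation kinetics: reaction with 30 uM PGE2 and 1 mM NAD+ (final), 20 nM enzyme, Tris-HCl pH 8 with Tween 20, after 15 min compound preincubation at room temperature. Fluorescence change, last versus first of five reads.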
PNC inhibitor – blocks assembly of the perinucleolar compartment; PC3M PTB-GFP, PNC prevalence imaging, 16 h; hits give low values; activity change (PNC), negative = inhibition, % at 10 µM; AID 2417; actives 3.1% (n = 140,000);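 active = readout at or below -70, meaning at least 70% loss of cells showing the perinucleolar compartment, a nuclear body marking cancer cells; inconclusive = readout between -30 and a set limit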
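Compounds are pinned in duplicate onto adhered PC3M cells stably expressing GFP-tagged PTB and incubated 16 h at 37 C. Cells are then fixed, nuclei stained with Hoechst, and PNC-positive cells counted.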
Of the large screens only hits and unclear results are named; the others gave an inactive call. Unless noted, calls come from the whole dose curve; as a rule, active = well fitted inhibition curve with a large enough effect (not every such curve was filed as active); inconclusive = small, poorly fitted or top-dose-only effect, or another doubt; inactive = no such curve, though single readings can be large or run the other way.

CC1(C)Cc2ccccc2-c2nnnn21	ALDH1A1 inh 11µM, PNC inhibitor inconclusive
CC(C)C(=O)NC(=S)Nc1ccc(S(=O)(=O)Nc2ccccc2)cc1	ALDH1A1 inh inconclusive, PNC inhibitor inconclusive
COc1ccc(S(=O)(=O)NCCSCc2ccco2)cc1Cl	ALDH1A1 inh 20µM, PNC inhibitor inconclusive
OCCNc1ccc(Cl)cc1	none
Cc1cccc(C)c1NC(=O)CC12CCCN1CCC2	none (no result: GoLoco inh red, ALDH1A1 inh, HPGD inh, PNC inhibitor)
CCOc1cc(/C=C2/C(=O)ON=C2C)ccc1OCc1ccccc1F	ALDH1A1 inh 5µM, HPGD inh 1.6µM
CCOCCCNS(=O)(=O)c1ccc(OC)c(Cl)c1Cl	ALDH1A1 inh 2.24µM
O=C(N/N=C/c1c[nH]c2ccccc12)C1COc2ccccc2O1 (centres undefined)	ALDH1A1 inh inconclusive, PNC inhibitor inconclusive
O=C1CCCN1CCCNCC(=O)N1c2ccccc2Sc2ccccc21	ALDH1A1 inh 35µM
CC(=O)N1CCN(c2ccccc2NC(=O)c2ccc(-c3cccc([N+](=O)[O-])c3)o2)CC1	ALDH1A1 inh 14.1µM (no result: HPGD inh, PNC inhibitor)
O=S(=O)(Nc1nc2ccccc2nc1N1CCc2ccccc2C1)c1ccc(Br)cc1	ALDH1A1 inh inconclusive, HTT aggregate 7.1µM
CC(C)C[C@@H](CC(=O)N[C@@H](CCC(=O)O)CC(=O)O)NC(=O)[C@@H]1CNCC[C@H]1NC(=O)C[C@H](CCCN)NC(=O)C[C@H](Cc1ccccc1)NC(=O)[C@@H]1CNCC[C@H]1N	none (no result: HTT aggregate, PNC inhibitor)
N#Cc1c2c(c[nH]c1=O)CCN2Cc1ccccc1	HPGD inh inconclusive
c1ccc(CCCNc2nnnc3ccccc23)cc1	none (no result: HTT aggregate, PNC inhibitor)
COc1ccc(NC(C)=O)cc1NC(=O)CN1CCN(C(=O)c2ccco2)CC1	none
C[C@@H]1NC(=O)C/C=C\[C@@H](C)[C@@H]2C=C[C@H](O)[C@@H](COC(=O)[C@H](C)NC(=O)C/C=C\[C@@H](C)[C@@H]3C=C[C@H](O)[C@@H](COC1=O)O3)O2	none (no result: GoLoco inh red, HTT aggregate, HPGD inh, PNC inhibitor)
C/C(=N/Nc1nc(C)cc(=O)[nH]1)C(=O)O	none (no result: HTT aggregate, PNC inhibitor)
C[C@H](CCC(=O)O)[C@H]1CC[C@]2(C)[C@@H]3C(=O)C[C@H]4C(C)(C)[C@@H](O)CC[C@]4(C)[C@H]3C(=O)C[C@@]12C	none (no result: HTT aggregate, PNC inhibitor)
Cc1noc(C)c1-c1nc(N(C)Cc2ccco2)c2ccccc2n1	ALDH1A1 inh inconclusive (no result: HTT aggregate, HPGD inh, PNC inhibitor)
CN(C)c1ccc(-c2nc(NCc3cccnc3)c3ccccc3n2)cc1	ALDH1A1 inh inconclusive, HPGD inh inconclusive (no result: HTT aggregate, PNC inhibitor)
Cn1cccc1Cc1nnc(SCC(=O)Nc2cccc(F)c2)n1CCc1ccccc1	ALDH1A1 inh inconclusive
CC1C(=O)C(C)C(c2ccc3c(c2)OCO3)NC1c1ccc2c(c1)OCO2 (centres undefined)	none (no result: GoLoco inh red, HPGD inh)
CC(C)CCn1c(N)c(S(=O)(=O)c2cccs2)c2nc3ccccc3nc21	ALDH1A1 inh inconclusive, HTT aggregate 11.2µM, HPGD inh inconclusive, PNC inhibitor inconclusive
O=C(CNC(=S)N(Cc1ccccc1F)C1CCCCC1)NCCCN1CCOCC1	ALDH1A1 inh inconclusive (no result: HPGD inh, PNC inhibitor)
CCOC(=O)OCC	ALDH1A1 inh inconclusive (no result: HTT aggregate, PNC inhibitor)
O=C(Nc1ccc(Cl)c(Cl)c1)OCc1cncs1	HTT aggregate 11µM
Cc1ccc(S(=O)(=O)N2CCCCC2)cc1NC(=O)COC(=O)c1ccc2c(c1)OCO2	ALDH1A1 inh inconclusive, PNC inhibitor inconclusive
COc1cc(/C=C2\SC(=Nc3ccc(N4CCOCC4)cc3)N(C)C2=O)ccc1OC(C)C(=O)O (centres undefined)	none (no result: HTT cytoprotect)
O=C(O)[C@@H]1[C@@H](C(=O)Nc2ncccn2)[C@@H]2C=C[C@@H]1O2	none (no result: HTT aggregate, PNC inhibitor)
CC(C)(C)OC(=O)NCCCC[C@H](NC(=O)c1nc[nH]c1C(=O)NC(c1ccccc1)c1ccccc1)C(=O)OC(C)(C)C	ALDH1A1 inh 2.82µM (no result: HPGD inh, PNC inhibitor)
Cn1c(=O)[nH]c(=O)c2c1nc(N1CCCCC1)n2CCCSc1nc2ccccc2s1	ALDH1A1 inh inconclusive, HPGD inh 16µM
O=C(Nc1ccc2c(c1)OCO2)c1ccc(CN2CCOCC2)cc1	none
C=CCNC(=S)NN=C1CCCCCCC1	ALDH1A1 inh 0.891µM (no result: HPGD inh, PNC inhibitor)
CN(C)C(CNC(=O)CSc1nnc(-c2ccco2)o1)c1ccccc1 (centres undefined)	none
CCN(CC)C(=O)CSc1nnc(CCN)o1	PNC inhibitor -81.7
C=C1C(=O)O[C@@H]2[C@@H]1CC/C(C)=C\CC[C@@]1(C)O[C@H]21	ALDH1A1 inh 10µM, HTT aggregate 14.1µM, HTT cytoprotect inconclusive (no result: PNC inhibitor)
Cc1cc(NC(=O)C2CCCC2)nc2c1c(=O)oc1ccccc12	ALDH1A1 inh 14µM
COC(=O)C1=C(C)N(Cc2ccccc2)C2=C3C(=O)OCCC3[C@@](O)(C(=O)OC)C(=O)N2C1c1ccccc1 (some centres undefined)	none (no result: GoLoco inh red, HTT aggregate, HPGD inh, PNC inhibitor)
Cc1ccc(Nc2nnc(SCC(=O)Nc3cccc(S(=O)(=O)N4CCCCC4)c3)s2)cc1	none
CNCCCCc1cnc(C)c2[nH]c3ccccc3c12	ALDH1A1 inh inconclusive, HTT cytoprotect 3.55µM, HPGD inh inconclusive (no result: HTT aggregate, PNC inhibitor)
O=[N+]([O-])c1ccc2ncccc2c1CCc1c([N+](=O)[O-])ccc2ncccc12	none (no result: HTT aggregate, PNC inhibitor)
CC(c1nnnn1C1CCCCC1)N(Cc1ccccc1)Cc1cccnc1 (centres undefined)	HTT aggregate inconclusive, PNC inhibitor -100.0
Brc1ccccc1C1=Nn2c(nnc2-c2ccccc2)SC1	ALDH1A1 inh inconclusive, HPGD inh 15.8µM
C=CCN1C(=O)C(O)(CC(=O)c2ccc(N)cc2)c2ccccc21 (centres undefined)	ALDH1A1 inh 5.6µM
CCc1ccc(C(=O)CC2(O)C(=O)N(CN3CCOCC3)c3ccccc32)cc1 (centres undefined)	none
O=C(COC(=O)C1(c2cccc(F)c2)CCCC1)NCc1cccs1	none (no result: HPGD inh, PNC inhibitor)
COc1ccc(NC(=O)/C(C#N)=C/c2ccc(Br)o2)cc1	none
Cc1ccc(C)c(NC(=S)NNC(=O)c2csc3c2CCC(C)C3)c1 (centres undefined)	ALDH1A1 inh 10µM, PNC inhibitor -113
O=C(C1CCN(c2ncnc3c2sc2cccc(F)c23)CC1)N1CCCC1	none (no result: ALDH1A1 inh, HPGD inh, PNC inhibitor)
O=C1CC(Nc2ccc(N3CCOCC3)cc2)C(=O)N1Cc1ccccc1 (centres undefined)	ALDH1A1 inh inconclusive, PNC inhibitor -119
Cc1cccc(N2C(S)=C(C#N)C(=O)NC2c2cccs2)c1 (centres undefined)	PNC inhibitor -84.1
O=C(c1cnccn1)N1CCC2(CCCN(c3ccccc3)C2)CC1	none (no result: HTT aggregate, PNC inhibitor)
Cc1ccc(-n2cccc2C(=S)N=P(N(C)C)(N(C)C)N(C)C)cc1	ALDH1A1 inh 10µM, HTT aggregate inconclusive, HPGD inh inconclusive
NC(N)=NC[C@@H]1COC2(CCCCC2)O1	none (no result: PNC inhibitor)
O=C(c1ccc(CSc2ccc(Cl)cc2)cc1)N1CCCC1	ALDH1A1 inh inconclusive (no result: HTT cytoprotect, HPGD inh, PNC inhibitor)
Cc1c(NC(=O)CCCCCN2C(=O)c3ccccc3C2=O)c(=O)n(-c2ccccc2)n1C	none (no result: HTT cytoprotect)

Bioassay records as filed in PubChem.
